Data reported in ChEMBL document CHEMBL1157539, “Thousands of chemical starting points for antimalarial lead identification” (Nature, 2010).
In all, about 13,000 compounds were measured (“IFI”: median about 4, highest 2% from about 17 on). Only a selection was taken, and the highest values are over-represented in it overall.

Assay: GSK_TCMDC: Inhibition Frequency Index (IFI). The number of non-kinase HTS assays where a compound showed > 50 % inhibition, expressed as a percentage of the number of such assays in which the compound was tested
Type: functional

SMILES	IFI
Cc1ccc(Nc2nc(C)cc(NC3CCCC3)n2)cc1	21.3%
CCC(C)c1ccc(NC(=O)c2ccc(S(=O)(=O)Nc3ccc(OC)c(N4CCN(CC5CC5)CC4)c3)cc2)cc1 (stereo not drawn)	13.6%
O=C(/C=C/c1ccc(Cl)c(Cl)c1)NCCCCCCN1CCCN(C(=O)Nc2ccc(Cl)c(C(F)(F)F)c2)CC1	11.3%
CCCCCCCc1c(C)nc2cc(OC)ccc2c1O	0%
OC(CNc1ccnc(Nc2ccc(Cl)cc2)n1)c1ccccc1C(F)(F)F (stereo not drawn)	14.4%
CCCCCCC(N)c1ccc(OCCCOc2ccc(C(N)CCCCCC)cc2)cc1 (stereo not drawn)	24.5%
CS(=O)(=O)CCNCc1nc(-c2ccc3c(Nc4ccc(Cl)cc4F)ccnc3c2)cs1	7.69%
CC1(C)C(=O)N=C2C1=C(O)C(=O)c1ccccc12	17.2%
NCCCOc1cnc(-c2ccccc2)c2nc(-c3nonc3N)n(CCc3ccccc3)c12	18.8%
N#Cc1cc(C(=O)c2cc(Br)ccc2O)cn(C2CCCCC2)c1=O	2.78%
N=C(NCCCc1ccccc1)c1cccc(C(=N)NCCCc2ccccc2)n1	1.47%
CCCCOC(=O)c1ccc(NC(=O)Nc2ccc(Cn3ncc(N4CCCNCC4)c(Cl)c3=O)cc2)cc1	5.97%
COc1ccc(CCN(C)CCCN2CCC(NC(=O)c3cccc4c(=O)c5ccccc5sc34)CC2)cc1OC	21.9%
CCN(CC)CCN(Cc1ccc(-c2ccc(C(F)(F)F)cc2)cc1)C(=O)Cn1c(CCc2cccc(F)c2F)cc(=O)cc1-c1ccccc1	11.3%
CN(C)c1ccc(CN2CCC(NC(=O)c3ccc(-c4cccc(F)c4)s3)CC2)cc1	10.5%
Oc1ccc(CCNc2nc(NCCOc3ccccc3-c3ccccc3)nc(N3CCNCC3)n2)cc1	20%
CCCCCCCNCc1c(O)ccc2c(CNCCCCCCC)c(O)ccc12	13.6%
N#Cc1cccc(NC(=O)Nc2ccc(-c3cccc(-c4nc5cc(F)ccc5[nH]4)c3)cc2)c1	4.04%
CC(Cc1ccc(CN2CCN(Cc3ccccc3)CC2)cc1)NCC(O)c1cccc(C(F)(F)F)c1 (stereo not drawn)	9.15%
C[C@H](Cc1ccc(OCCCOc2ccc(C[C@@H](C)NC[C@H](O)c3cccc(Cl)c3)cc2)cc1)NC[C@H](O)c1cccc(Cl)c1	13.1%
CCc1ccc(CN2CCC(CNC(=O)c3cc(-c4cccc(Cl)c4)cs3)C2)cc1 (stereo not drawn)	8.16%
CS(=O)(=O)CCNCc1nc(-c2ccc3c(=O)[nH]cnc3c2)cs1	22.6%

SMILES	IFI
Cc1cc(N[C@@H](Cc2ccccc2)C(=O)NCc2cccc(F)c2)nc(Nc2ccccc2)n1	4.76%
Cc1ccc(C(=O)Nc2ccc(Nc3ccnc4cc(-c5ccccn5)ccc34)cc2O)cc1	10.3%
CN1CCN(CC(=O)Nc2cccc(-c3cccc(-c4nc5ccccc5[nH]4)c3)c2)CC1	1.8%
CS(=O)(=O)NCCCNCc1ccc(-c2ccc(-c3nc4cc(C(F)(F)F)ccc4[nH]3)s2)cc1	4.95%
COc1ccc(CCNCCCCCCNCCc2cccc([N+](=O)[O-])c2)cc1OC	0%
CC(C)(C)NS(=O)(=O)c1cc(C(=O)N2CCC(CCN3CCC(C(=O)c4ccc(F)cc4)CC3)(c3cccc(F)c3)CC2)c(Cl)cc1F	3.55%
CC(C)CCN1CCC(Oc2ccc(NC(=O)c3cccs3)cc2Cl)CC1	8.06%
c1ccc(CNCc2cccc(-c3ccc(-c4nc5ccccc5[nH]4)s3)c2)cc1	3.92%
Cc1c(N=O)cc(C(C)(C)C)c(O)c1C(=O)Nc1ccc([N+](=O)[O-])cc1Cl	25.2%
c1ccc2c(NCCCCCCCNc3ccnc4ccccc34)ccnc2c1	11.3%
COc1ccc2ccccc2c1CCCCN1CCN(CC(c2ccc(F)cc2)N2CCN(C(C)C)CC2)CC1 (stereo not drawn)	14.7%
Cc1[nH]c(C)c(-c2ccc(OCc3cccc(C(F)(F)F)c3)nc2)c(=O)c1Br	13.8%
CC1CN(c2cccc3c2nc(-c2cncc(C#N)c2)n3CCNCc2ccccc2)CC(C)O1 (stereo not drawn)	0%
O=C(Nc1ccc(C(F)(F)F)cc1)N[C@H]1CCN(CCCCCNC(=O)C2CC2c2ccc(Cl)c(Cl)c2)C1 (stereo partly drawn)	16.8%
COc1ccc(NS(=O)(=O)c2ccc(C(=O)Nc3ccc(C(F)(F)F)cc3)cc2)cc1N1CCN(CC2CC2)CC1	2.1%
CCc1ccc(-n2cc(C(=O)c3cc(Br)ccc3O)cc(C#N)c2=O)cc1	15.9%
Cc1cc(N2CCCC2)nc(Nc2ccc(NC(=O)Cc3ccccc3)cc2)n1	15.4%
Cc1[nH]c(C)c(-c2ccc(-c3ccc(Cl)cc3)cc2)c(=O)c1Cl	0.76%
CCNC(=O)Nc1cccc(-c2cccc(-c3nc4cccc(C)c4[nH]3)c2)c1	5.05%
COc1cccc(CCc2ccc(O)c3c2C[C@H]2C[C@H]4[C@H](N(C)C)C(O)=C(C(N)=O)C(=O)[C@@]4(O)C(O)=C2C3=O)c1	8.41%
CCN(CC)CCN(Cc1ccc(-c2ccc(C(F)(F)F)cc2)cc1)C(=O)Cn1c(CCc2cc(F)c(F)c(F)c2)nc(=O)c2ccccc21	6.67%
CCCOc1ccc(CNCCCCCCNCc2ccc(OCCC)c3ccccc23)c2ccccc12	15.6%

SMILES	IFI
FC(F)(F)c1ccccc1OCc1cc(-c2ccncc2)c(COc2ccccc2C(F)(F)F)cc1C1=CCNCC1	10.6%
CC(Cc1ccc(OCCN2CCN(c3cccc(C(F)(F)F)c3)CC2)cc1)NCC(O)c1cccc(C(F)(F)F)c1 (stereo not drawn)	10.8%
Nc1nc(N)c2cc(NC(=O)c3ccc(Cl)c(Cl)c3)ccc2n1	15.9%
CCOC(=O)c1cccc(NC(=O)Nc2cccc(-c3ncc(OCCCN)c4c3nc(-c3nonc3N)n4CC)c2)c1	16.5%
CC1(C(=O)Nc2ccc([N+](=O)[O-])cc2O)CC2c3ccccc3C1c1ccccc12 (stereo not drawn)	17.4%
CCC(=O)Nc1ccc(Nc2nc(C)cc(N3CCCC3)n2)cc1	7.84%
Cc1cc(N[C@@H](Cc2ccccc2)C(=O)NCCCOC(C)C)nc(NCCc2ccc(F)cc2)n1	2.44%
CC[C@H](C)CNCc1ccc(OCc2cccc(COc3ccc(CNC[C@@H](C)CC)cc3I)c2)c(I)c1	15.3%
CCN(CC)CCN(Cc1ccc(-c2ccc(C(F)(F)F)cc2)cc1)C(=O)Cn1c(/C=C/c2ccco2)nc(=O)c2ccccc21	5.52%
CN(C)c1ccc(CN2CCC(NC(=O)c3ccc(-c4ccc(N(C)C)cc4)s3)CC2)cc1	15.5%
COc1ccc(-c2cccc(NC(=O)c3cccc(C#N)c3)c2)cc1CN1CCC(O)CC1	0%
Cc1cc(C)c2ncc(C(=O)O)c(O)c2c1	1.46%
Cc1cccc2nc(-c3cccc(-c4ccc(NC(=O)C5CCCO5)cc4)c3)[nH]c12 (stereo not drawn)	5.31%
C/C=C/C=C/C1=NCCc2cc(OCCC)ccc21	8.76%
COc1ccc(OCCCON2C(=N)N=C(N)NC2(C)C)cc1	2.88%
Cc1cc(OCCCn2ccnc2)ccc1-c1csc(/N=C(\N)NCc2ccccc2)n1	5%
Cc1ccccc1Cc1cccc(/N=C(\N)Nc2ccc(Cl)cc2)n1	31.2%
Cc1cccc(CNc2nc(C)cc(N[C@@H](Cc3ccccc3)C(=O)NC3CCCC3)n2)c1	27.3%
Cc1cc2nc(-c3ccc(/C=C/C(=O)NC4CCN(Cc5ccccc5)CC4)cc3)[nH]c2cc1C	3.76%
COc1ccc(C#Cc2ccc(-c3c(C)[nH]c(C)c(Cl)c3=O)cc2)cc1	0.88%
CCOc1c(CNCCCCCCNCc2ccc3ccccc3c2OCC)ccc2ccccc12	22%
COC(=O)c1ccc(-c2ccc(-c3cccnc3)cc2C)cc1	21.7%

SMILES	IFI
CCCc1cc(=O)[nH]c(-n2nc(C)cc2NC(=O)CC(c2ccccc2)c2ccccc2)n1	12.2%
CCN(CC)CCOc1ccc(C(O)(C#CC(O)(c2ccccc2)c2ccc(OCCN(CC)CC)cc2)c2ccccc2)cc1 (stereo not drawn)	6.52%
CCCCCC(NCCCC)c1ccc(OCCOc2ccc(C(CCCCC)NCCCC)cc2)cc1 (stereo not drawn)	16.3%
CCCCN(C(=O)c1ccccc1C)c1nnc(-c2ccccc2C)s1	2.56%
CC(C)c1ccc(C=CC(=O)N2CCC(CCN3CCC(c4c[nH]c5ccccc45)CC3)CC2)cc1	7.19%
COc1cc2s/c(=N\C(=O)c3cccc([N+](=O)[O-])c3)n(C)c2cc1OC	1.72%
Oc1ccc(CCNc2nc(NCc3ccccc3-c3ccc(F)cc3)nc(N3CCNCC3)n2)cc1	13.6%
Cc1noc(C)c1-c1cccc(CNCc2ccc(-c3ccc(-c4nc5cc(F)ccc5[nH]4)cc3)cc2)c1	8.91%
Nc1ccc(-c2ccc(NC(=O)Nc3cc(C(F)(F)F)ccc3F)cc2)cn1	1.32%
CON=Cc1sc(CNCCCN=c2cc(O)c3ccccc3[nH]2)c(C)c1Br	6.52%
COc1ccc(S(=O)(=O)Nc2ccc(C(=O)NCc3ccccc3C(F)(F)F)cc2)cc1N1CCN(CC2CC2)CC1	19.4%
Nc1nc(N)c2c(ccc3c2ccn3Cc2ccc(Cl)cc2)n1	13.2%
C[C@H](Cc1ccc(OCCCCCCOc2ccc(C[C@@H](C)NC[C@H](O)c3cccc(Cl)c3)cc2)cc1)NC[C@H](O)c1cccc(Cl)c1	16.9%
O=C(Nc1ccccc1)N(Cc1cccc(-c2cccc(CNCCc3ccccc3)c2)c1)C1CCN(Cc2ccccc2)CC1	12.3%
NC(=O)C1CCN(Cc2ccc(-c3ccc(-c4nc5cc(F)ccc5[nH]4)cc3)cc2)CC1	4.72%
Cc1[nH]c(C)c(-c2ccc(-c3ccc(OC(F)(F)F)cc3)nc2)c(=O)c1Cl	1.69%
CS(=O)(=O)c1ccc2c(c1)CCN(CCC1CCC(NC(=O)c3cc4cccc(Br)c4[nH]3)CC1)CC2 (stereo not drawn)	7.59%
Cc1ccccc1C1CCN(C2CCC(NC(=O)/C=C/c3ccc4c(c3)OC(F)(F)O4)CC2)CC1 (stereo not drawn)	17.2%
CCCCCCSc1nnc(COc2cccc3ccccc23)n1-c1ccc(OC)cc1	5.43%
CCCOc1cc2c(cc1OCCC)C(C=Cc1ccc(Cl)cc1Cl)=NC(C)C2 (stereo not drawn)	19%
Cc1nc(-c2cccc(Nc3nccc(NCC(O)c4cccc(C(F)(F)F)c4)n3)c2)cs1 (stereo not drawn)	11%
Cc1cccc2nc(-c3ccc(-c4ccc(NC(=O)Nc5ccc(Cl)cc5)cc4)cc3)[nH]c12	4%
